A short description of experiment [1]: antimalarial activity against Dd2 strain (AID 2302;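 active = growth inhibition above 50% at the single 2 µM test dose, taken to imply half-maximal potency below 2 µM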;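 note: 0% = DMSO untreated growth and 100% = chloroquine plus artemisinin killed control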). The following applies: P. falciparum Dd2 in RBCs, LDH growth readout, 72 h; at 2 µM; stronger effect = higher value.
The nature of experiment [2]: HepG2 cytotoxicity, primary screen, cytotoxicity control for P. falciparum antimalarial project, cell-based, ATP luminescence (AID 2303;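 active = inhibition above 50%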;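 note: 0% = DMSO wells and 100% = digitonin-killed cells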). Particulars: HepG2 viability, 24-48 h, at 10 µM, stronger effect = higher value.
Experiment [3] concerns the target L-lactate dehydrogenase (Plasmodium falciparum (isolate CDC / Honduras)) (UniProt Q27743). As to the kind of experiment: PfLDH activity inhibition – cell lysate, 3D7 strain, counter-screen for P. falciparum growth inhibition project (AID 2304).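 Note: 0% = vehicle and 100% = reference inhibitor.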 Particulars: P. falciparum 3D7 crude extract, LDH APAD/NBT absorbance; at 2 µM; stronger effect = higher value.
Experiment [4] can be described thus: inhibition of 3D7 malaria parasite growth – strain 3D7 (AID 2306).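 Note: 0% = DMSO wells and 100% = chloroquine plus artemisinin control wells.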 The following applies: P. falciparum 3D7 erythrocytic growth, LDH absorbance, 72 h; at 2 µM; stronger effect = higher value.
The target of experiment [5] is Calcium-dependent protein kinase 1 (Plasmodium falciparum (isolate 3D7)) (UniProt P62344). The experiment in a line: PfCDPK1 kinase inhibitors, biochemical, TCAMS library (AID 1159585; cut-off not given, nearly all actives have IC50 up to about 0.98 µM;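 note: inhibitors leave more ATP so luminescence rises with inhibition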). Particulars: recombinant PfCDPK1, Kinase-Glo ATP depletion luminescence.
Sequence of Calcium-dependent protein kinase 1 (Plasmodium falciparum (isolate 3D7)) (P62344 whole entry, looked up): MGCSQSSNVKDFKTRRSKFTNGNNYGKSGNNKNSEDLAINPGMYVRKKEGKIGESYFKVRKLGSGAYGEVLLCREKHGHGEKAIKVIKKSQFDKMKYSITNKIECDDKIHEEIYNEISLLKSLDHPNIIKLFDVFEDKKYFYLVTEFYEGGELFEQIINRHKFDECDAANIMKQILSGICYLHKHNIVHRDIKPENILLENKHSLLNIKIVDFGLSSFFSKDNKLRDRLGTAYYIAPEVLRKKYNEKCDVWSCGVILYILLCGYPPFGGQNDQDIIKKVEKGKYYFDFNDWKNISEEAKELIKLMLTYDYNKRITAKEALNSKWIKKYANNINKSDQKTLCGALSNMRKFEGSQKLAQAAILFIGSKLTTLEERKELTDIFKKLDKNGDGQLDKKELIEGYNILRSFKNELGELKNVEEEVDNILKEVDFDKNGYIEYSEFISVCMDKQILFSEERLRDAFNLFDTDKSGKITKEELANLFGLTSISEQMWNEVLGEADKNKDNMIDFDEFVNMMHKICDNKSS
Experiment [6] addresses Plasmodium falciparum protein kinase 6 (PK6, PF3D7_1337100) (UniProt Q8IDW1). The experiment in a line: PfPK6 kinase inhibitors, biochemical, TCAMS library (AID 1159586). The following applies: recombinant PfPK6, Kinase-Glo ATP depletion luminescence.
Experiment [7] addresses Protein kinase 7 (PK7), Plasmodium falciparum 3D7 (PF3D7_0213400) (UniProt Q7YTF7). As to the kind of experiment: inhibition of Plasmodium PK7 catalytic activity – biochemical, TCAMS antimalarial set, Kinase-Glo luminescence (AID 1159587). The following applies: recombinant PfPK7, Kinase-Glo ATP depletion luminescence.
The target of experiment [8] is Calcium-dependent protein kinase 4 (Plasmodium falciparum (isolate 3D7)) (UniProt Q8IBS5). The experiment in a line: PfCDPK4 kinase inhibitors, biochemical, TCAMS library (AID 1159588; cut-off not given, nearly all actives have IC50 up to about 0.91 µM). Particulars: recombinant PfCDPK4, Kinase-Glo ATP depletion luminescence.
Sequence of Calcium-dependent protein kinase 4 (Plasmodium falciparum (isolate 3D7)) (Q8IBS5 whole entry, looked up): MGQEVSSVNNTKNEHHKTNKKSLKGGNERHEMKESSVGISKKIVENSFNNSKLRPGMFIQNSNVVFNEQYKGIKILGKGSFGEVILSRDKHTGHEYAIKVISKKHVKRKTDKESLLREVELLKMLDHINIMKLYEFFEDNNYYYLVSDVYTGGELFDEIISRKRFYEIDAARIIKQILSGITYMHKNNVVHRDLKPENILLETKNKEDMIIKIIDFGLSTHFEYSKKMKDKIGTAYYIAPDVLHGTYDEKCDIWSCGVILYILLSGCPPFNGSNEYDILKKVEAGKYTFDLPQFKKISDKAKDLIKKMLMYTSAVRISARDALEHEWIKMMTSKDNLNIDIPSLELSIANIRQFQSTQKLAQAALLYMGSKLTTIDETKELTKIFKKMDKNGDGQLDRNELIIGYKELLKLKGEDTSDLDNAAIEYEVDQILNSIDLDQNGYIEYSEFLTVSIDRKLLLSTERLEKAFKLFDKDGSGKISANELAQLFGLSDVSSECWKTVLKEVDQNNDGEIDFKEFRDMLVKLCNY

We go through 19 molecules from PubChem BioAssay.

Structures are written as SMILES. Where “and” joins values, the source holds several entries; their conditions need not be identical. Equal values may be shown once. For some assays here: Entries with a potency or affinity are not part of this list. Some structures have more than one record in an assay (separate samples or runs), and their calls can disagree. Calls of active or inactive are those of the source. Unless noted, the rule behind the calls is not given here.

Sequence of Protein kinase 7 (PK7), Plasmodium falciparum 3D7 (PF3D7_0213400) (Q7YTF7 1-343): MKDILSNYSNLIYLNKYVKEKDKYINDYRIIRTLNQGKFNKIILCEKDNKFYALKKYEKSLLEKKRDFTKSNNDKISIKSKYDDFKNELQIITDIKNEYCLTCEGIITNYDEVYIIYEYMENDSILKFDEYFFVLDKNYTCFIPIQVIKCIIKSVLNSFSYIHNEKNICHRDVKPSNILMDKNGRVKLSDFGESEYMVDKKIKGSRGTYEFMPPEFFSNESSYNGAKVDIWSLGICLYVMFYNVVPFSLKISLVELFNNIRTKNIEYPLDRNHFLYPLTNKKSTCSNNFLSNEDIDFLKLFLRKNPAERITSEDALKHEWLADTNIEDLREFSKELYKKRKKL
Sequence of Plasmodium falciparum protein kinase 6 (PK6, PF3D7_1337100) (Q8IDW1 1-305): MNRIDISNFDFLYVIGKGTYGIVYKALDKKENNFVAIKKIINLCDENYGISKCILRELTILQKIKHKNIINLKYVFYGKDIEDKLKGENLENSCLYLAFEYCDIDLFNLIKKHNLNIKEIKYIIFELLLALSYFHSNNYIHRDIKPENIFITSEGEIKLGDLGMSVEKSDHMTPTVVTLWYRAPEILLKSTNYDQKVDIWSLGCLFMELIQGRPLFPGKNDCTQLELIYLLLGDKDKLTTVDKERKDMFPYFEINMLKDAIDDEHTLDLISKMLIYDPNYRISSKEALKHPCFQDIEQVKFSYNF
Sequence of L-lactate dehydrogenase (Plasmodium falciparum (isolate CDC / Honduras)) (Q27743 whole entry, looked up): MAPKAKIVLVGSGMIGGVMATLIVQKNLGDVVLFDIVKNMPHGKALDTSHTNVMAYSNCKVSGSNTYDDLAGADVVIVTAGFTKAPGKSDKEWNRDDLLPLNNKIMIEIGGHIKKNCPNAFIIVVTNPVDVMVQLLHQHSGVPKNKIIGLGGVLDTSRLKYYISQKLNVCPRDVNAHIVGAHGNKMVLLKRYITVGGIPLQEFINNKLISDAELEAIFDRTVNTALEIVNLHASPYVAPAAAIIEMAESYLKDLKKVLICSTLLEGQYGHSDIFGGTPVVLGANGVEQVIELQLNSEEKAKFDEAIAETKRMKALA

As for `CSc1nccc(-c2ccc(S(=O)(=O)NC3CCC(CN4CCC(c5c[nH]c6ccccc56)CC4)CC3)s2)n1` (configuration not stated), the growth inhibition was 67% (active) and 33% (inactive) in experiment [1]; 101% (active) in experiment [4]. The inhibition in experiment [2] was 36% (inactive) and 61% (active); in experiment [3], -1% (inactive) and 4% (inactive). The outcome in experiment [5], in experiment [6], in experiment [7] and in experiment [8] was inactive.
Consider `CC(Cc1ccc([N+](=O)[O-])cc1)NCC(O)c1cccc(C(F)(F)F)c1` (configuration not stated), for which the growth inhibition in experiment [1] is 92% (active); in experiment [4], 98% (active). The inhibition in experiment [2] and in experiment [3] was -2% (inactive) each time. Besides, the outcome in experiment [5], in experiment [6], in experiment [7] and in experiment [8] was inactive.
Regarding `O=C(Nc1ccc(CN2CCC(c3c[nH]c4ccc(O)cc34)CC2)cc1)c1ccc(-c2ccccc2)cc1`, the growth inhibition in experiment [1] and in experiment [4] was 100% (active) each time. For the same molecule, the inhibition in experiment [2] was 33% (inactive); in experiment [3], 1% (inactive). In addition, the result in experiment [5], in experiment [6], in experiment [7] and in experiment [8] was inactive.
In the case of `Cc1[nH]c2ccccc2c1C1=CCN(CCCCCC23CCCc4cccc(c42)NC3=O)CC1` (configuration not stated), the growth inhibition was 91% (active) in experiment [1] and 94% (active) in experiment [4]. Further, the figures for the inhibition in experiment [2] and in experiment [3] were 11% (inactive) and 5% (inactive), respectively. The outcome in experiment [5], in experiment [6], in experiment [7] and in experiment [8] was inactive.
Regarding `COc1cc(C=CC(=O)NC2CCC(CN3CCC(c4c[nH]c5ccccc45)CC3)CC2)cc(OC)c1` (configuration not stated), the growth inhibition is 90% (active) in experiment [1] and 101% (active) in experiment [4]. For the same molecule, the inhibition in experiment [2] is 38% (inactive); in experiment [3], -9% (inactive). Moreover, the result in experiment [5], in experiment [6], in experiment [7] and in experiment [8] was inactive.
As to `COC(=O)c1ccc(CC(C)NCC(O)c2cc(Cl)c(N)c(Cl)c2)cc1` (configuration not stated), the growth inhibition in experiment [1] was 66% (active); in experiment [4], 91% (active). Also, the inhibition was -2% (inactive) in experiment [2] and -7% (inactive) in experiment [3]. In addition, the outcome in experiment [5], in experiment [6], in experiment [7] and in experiment [8] was inactive.
For the molecule `CO/C=C(/C(=O)OC)c1ccccc1Oc1cc(Oc2ccccc2C#N)ncn1`, the growth inhibition in experiment [1] and in experiment [4] was 98% (active) each time. In addition, the results for the inhibition in experiment [2] and in experiment [3] were 7% (inactive) and 3% (inactive), respectively. Also, the outcome in experiment [5], in experiment [6], in experiment [7] and in experiment [8] was inactive.
Regarding `COC(=O)C(C)(C)c1ccc(CC(C)NCC(O)c2cccc(C(F)(F)F)c2)cc1` (configuration not stated), the values for the growth inhibition in experiment [1] and in experiment [4] were 98% (active) and 99% (active), respectively. Also, the figures for the inhibition in experiment [2] and in experiment [3] were 6% (inactive) and -7% (inactive), respectively. The result in experiment [5], in experiment [6], in experiment [7] and in experiment [8] was inactive.
For `COC(=O)c1ccc(C[C@@H](C)NC[C@H](O)c2cccc(OCc3ccccc3)c2)cc1`, the growth inhibition in experiment [1] is 37% (inactive); in experiment [4], 86% (active). In addition, the inhibition in experiment [2] is 11% (inactive); in experiment [3], 1% (inactive). The outcome in experiment [5], in experiment [6], in experiment [7] and in experiment [8] was inactive.
For `CCC(C)CN1CCC(N(C)c2cc(NC(=O)c3cccc(C)c3)ccn2)CC1` (configuration not stated), the growth inhibition is 14% (inactive) in experiment [1] and 93% (active) in experiment [4]. Besides, the inhibition in experiment [2] and in experiment [3] was 1% (inactive) in each case. Further, the outcome in experiment [5], in experiment [6], in experiment [7] and in experiment [8] was inactive.
Take `COc1ccc(C=CC(=O)NC2CCC(CN3CCC(c4c[nH]c5ccccc45)CC3)CC2)cc1` (configuration not stated): the growth inhibition in experiment [1] is 60% (active) and 61% (active); in experiment [4] it was 100% (active). Also, the inhibition in experiment [2] was 13% (inactive) and 30% (inactive); in experiment [3], -6% (inactive) and -7% (inactive). In addition, the outcome in experiment [5], in experiment [6], in experiment [7] and in experiment [8] was inactive.
Consider `Cc1c(C)c2c(c(C)c1O)CC[C@@](C)(C(=O)NC1CCC(CN3CCC(c4c[nH]c5ccccc45)CC3)CC1)O2` (some centres not stated), for which the growth inhibition in experiment [1] is 57% (active); in experiment [4], 92% (active). Moreover, the results for the inhibition in experiment [2] and in experiment [3] were 29% (inactive) and -2% (inactive), respectively. The result in experiment [5], in experiment [6], in experiment [7] and in experiment [8] was inactive.
Consider `Cc1[nH]c2ccccc2c1C1=CCN(CCN2CCCc3c(Br)cccc3C2=O)CC1`, for which the growth inhibition in experiment [1] was 90% (active); in experiment [4], 95% (active). In addition, the figures for the inhibition in experiment [2] and in experiment [3] were 10% (inactive) and -1% (inactive), respectively. The result in experiment [5], in experiment [6], in experiment [7] and in experiment [8] was inactive.
For the molecule `CCOc1ccc(CN(CCc2ccc3c(c2)OCO3)Cc2cc(OC)ccc2O)cc1`, the growth inhibition in experiment [1] is 88% (active); in experiment [4] it was 96% (active). The values for the inhibition in experiment [2] and in experiment [3] were 3% (inactive) and -4% (inactive), respectively. The result in experiment [5], in experiment [6], in experiment [7] and in experiment [8] was inactive.
`CC[C@H]1CN2CC[C@H]1C[C@H]2[C@H](OC(=O)c1ccccc1)c1cc(C#N)nc2ccc(OC)cc12`: the results for the growth inhibition in experiment [1] and in experiment [4] were 49% (inactive) and 97% (active), respectively. The inhibition in experiment [2] is 19% (inactive); in experiment [3], -2% (inactive). For the same molecule, the outcome in experiment [5], in experiment [6], in experiment [7] and in experiment [8] was inactive.
As to `O=C(/C=C/c1ccc(Cl)c(Cl)c1)NC[C@@H]1CCC[C@H](CN2CCC(c3c[nH]c4ccccc34)CC2)C1`, the growth inhibition is 43% (inactive) in experiment [1] and 98% (active) in experiment [4]. Further, the values for the inhibition in experiment [2] and in experiment [3] were 61% (active) and -4% (inactive), respectively. Besides, the outcome in experiment [5], in experiment [6], in experiment [7] and in experiment [8] was inactive.
`O=C(/C=C/c1ccc(Cl)c(Cl)c1)NCC1CCC(CN2CCC(c3c[nH]c4ccccc34)CC2)CC1` (configuration not stated): the growth inhibition in experiment [1] is 93% (active); in experiment [4], 102% (active). For the same molecule, the inhibition in experiment [2] was 54% (active); in experiment [3], 4% (inactive). For the same molecule, the outcome in experiment [5], in experiment [6], in experiment [7] and in experiment [8] was inactive.
`O=C(CNC1CCCCC1)c1ccc(O)c(O)c1`: the results for the growth inhibition in experiment [1] and in experiment [4] were 99% (active) and 102% (active), respectively. Further, the results for the inhibition in experiment [2] and in experiment [3] were 61% (active) and 4% (inactive), respectively. Also, the result in experiment [5], in experiment [6], in experiment [7] and in experiment [8] was inactive.
`CC[C@H]1CN2CC[C@@H]1C[C@H]2[C@H](O)c1cc(N2CCC(N3CCCCC3)CC2)nc2ccc(OC)cc12`: the growth inhibition in experiment [1] is 77% (active); in experiment [4] it was 99% (active). Moreover, the inhibition in experiment [2] is 0% (inactive); in experiment [3] it was 3% (inactive). Further, the outcome in experiment [5], in experiment [6], in experiment [7] and in experiment [8] was inactive.
